# Experimental data published in PubChem BioAssay (NCATS).
# Where “and” joins values, the source holds several entries; their conditions need not be identical. Equal values may be shown once. Records with an inconclusive call do not appear. Where a structure was tested more than once in an assay, its records may differ in their call. Calls of active or inactive are those of the source. The call rests on the fitted dose curve; in most records, active means well fitted curve in the direction sought with a large enough effect; inconclusive means small, poorly fitted or top-dose-only effect, or another doubt; inactive means no such curve, though single readings can be large; an effect the other way counts as inactive or inconclusive.
# Target: Guanine nucleotide-binding protein G(i) subunit alpha-1 (Homo sapiens) (UniProt P63096)
# Sequence (P63096 whole entry, looked up): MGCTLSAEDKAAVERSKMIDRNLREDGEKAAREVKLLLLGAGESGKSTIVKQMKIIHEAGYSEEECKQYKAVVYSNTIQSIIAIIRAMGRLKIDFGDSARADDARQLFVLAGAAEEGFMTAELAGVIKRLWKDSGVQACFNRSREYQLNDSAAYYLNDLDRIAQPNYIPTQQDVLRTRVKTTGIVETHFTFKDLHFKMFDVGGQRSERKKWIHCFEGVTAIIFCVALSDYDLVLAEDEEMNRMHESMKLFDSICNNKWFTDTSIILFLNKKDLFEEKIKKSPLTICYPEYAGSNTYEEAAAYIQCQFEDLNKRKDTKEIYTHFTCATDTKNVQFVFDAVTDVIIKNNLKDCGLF
# Test: qHTS Assay for Inhibitors of RGS12 GoLoco Motif Activity (Green Fluorophore) (AID 879);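 further: 0% = labeled peptide with Gαi1 and full inhibition = labeled peptide alone without protein; negative values mean loss of peptide binding seen as reduced polarization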
# Conditions: Galphai1/FITC-RGS12 GoLoco peptide, fluorescence polarization; series mostly up to 57.1 µM; activity, negative = inhibition: at the top concentration
# Method in brief: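 Fluorescence polarization assay: 50 nM Gαi1 with 10 nM FITC-labeled RGS12 GoLoco peptide in 10 mM Tris pH 7.5, 150 mM NaCl, 0.1 mM GDP, 0.05% NP40, 10 min at room temperature with compound.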
row,Compound,"activity, negative = inhibition"
1,COc1ccc2c(c1)c(CC(=O)O)c(C)n2C(=O)c1ccccc1,-7.36% (inactive)
2,Cc1nc2c(OCc3ccccc3)cccn2c1CC#N,-1.74% (inactive)
3,N=C(N)SCCc1cnc[nH]1,-22.1% (inactive)
4,NC(=O)CNCCC(c1ccccc1)c1ccccc1,0.313% (inactive)
5,O=C1Cc2c([nH]c3ccc(Br)cc23)-c2ccccc2N1,-8.33% (inactive)
6,COc1ccc(CCN(C)CCc2ccc(OC)c(OC)c2)cc1OC,-2.19% (inactive)
7,CCSC(=N)N,2.89% (inactive)
8,CCCn1c(=O)c2c(ncn2C)n(CCC)c1=O,4.85% (inactive)
9,Fc1ccc(CN(C2=NCCN2)c2c(Cl)cccc2Cl)cc1,11.7% (inactive)
10,NC(=Nc1ccccc1)NC(=O)c1nc(Cl)c(N)nc1N,-8.78% (inactive)
11,COc1ccccc1N1CCN(CCCCNC(=O)c2ccc3ccccc3c2)CC1,-20.9% (inactive)
12,N[C@H](C(=O)O)[C@H](O)C(=O)O,-24.6% (inactive)
13,NC1(C(=O)O)CCCCC1,-12.5% (inactive)
14,COc1ccccc1N1CCN(CCCCN2C(=O)c3ccccc3C2=O)CC1,-17.4% (inactive)

# Target: Cytochrome P450 2C9 (Homo sapiens) (UniProt P11712)
# Sequence (P11712 whole entry, looked up): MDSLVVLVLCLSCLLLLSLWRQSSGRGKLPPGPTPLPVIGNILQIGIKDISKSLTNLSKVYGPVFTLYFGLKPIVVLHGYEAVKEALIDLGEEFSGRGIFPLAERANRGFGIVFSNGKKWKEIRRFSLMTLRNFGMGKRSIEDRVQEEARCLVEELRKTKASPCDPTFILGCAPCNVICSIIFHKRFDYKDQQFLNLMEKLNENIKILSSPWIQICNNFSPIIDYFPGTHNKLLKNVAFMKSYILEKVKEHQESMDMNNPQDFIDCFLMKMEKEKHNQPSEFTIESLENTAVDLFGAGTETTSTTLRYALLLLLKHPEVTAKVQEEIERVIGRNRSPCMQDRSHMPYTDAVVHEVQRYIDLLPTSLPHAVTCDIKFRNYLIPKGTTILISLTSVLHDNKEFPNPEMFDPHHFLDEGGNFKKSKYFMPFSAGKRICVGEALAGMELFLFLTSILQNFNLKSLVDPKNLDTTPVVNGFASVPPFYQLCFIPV
# Test: qHTS Assay for Inhibitors and Substrates of Cytochrome P450 2C9 (AID 883); further: nearly all actives have a fitted effect of over 60% in size; further: potency means the concentration at half of the fitted maximal effect; on activity change, negative = inhibition: on the % scale 0 is the no-effect control and ±100 the full control effect
# Conditions: recombinant CYP2C9, luciferin-H luminescence, 60 min; series mostly up to 57.1 µM; activity change, negative = inhibition: at the top concentration
# Method in brief: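 Turnover of Luciferin-H (100uM, KM) by 10nM human CYP2C9 was measured over 60 min at 37C with NADPH regeneration; inhibitors and some substrates reduce luminescence. Data normalized to sulphaphenazole 57uM.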
Compound,"activity change, negative = inhibition",Potency
O=C(c1ccc2c(c1)OCCO2)N1CCCCC1,1.79% (inactive),
C=C1C(=O)O[C@@H]2[C@H]3O[C@]3(C)CCC=C(C)CC[C@@H]12,7.46% (inactive),
C[C@](Cc1ccc(O)c(O)c1)(NN)C(=O)O,-16.4% (inactive),
Oc1cc(O)c2c(c1)O[C@H](c1ccc(O)c(O)c1)[C@@H](O)C2,-18.4% (inactive),
NC[C@@H]1O[C@H](c2ccccc2)Cc2c1ccc(O)c2O,,6.31 µM (active)
Cc1nc(N=Nc2ccc(C(=O)O)cc2)c(COP(=O)(O)O)c(C=O)c1O,-11.4% (inactive),

# Target: Cytochrome P450 3A4 (Homo sapiens) (UniProt P08684)
# Sequence (P08684 whole entry, looked up): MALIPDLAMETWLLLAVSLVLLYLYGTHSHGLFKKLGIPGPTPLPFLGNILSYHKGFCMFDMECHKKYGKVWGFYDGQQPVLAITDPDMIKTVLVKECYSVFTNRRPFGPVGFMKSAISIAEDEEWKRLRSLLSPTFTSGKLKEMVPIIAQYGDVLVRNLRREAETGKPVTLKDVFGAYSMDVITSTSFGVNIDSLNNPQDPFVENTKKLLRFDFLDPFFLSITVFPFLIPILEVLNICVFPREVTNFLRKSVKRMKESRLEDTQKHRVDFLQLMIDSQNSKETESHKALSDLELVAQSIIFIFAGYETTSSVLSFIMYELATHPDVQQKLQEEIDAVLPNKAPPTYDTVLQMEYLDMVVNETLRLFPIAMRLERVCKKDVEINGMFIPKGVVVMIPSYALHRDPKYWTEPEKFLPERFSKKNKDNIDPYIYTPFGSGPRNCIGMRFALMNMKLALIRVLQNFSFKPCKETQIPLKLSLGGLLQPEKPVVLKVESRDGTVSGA
# Test: qHTS Assay for Inhibitors and Substrates of Cytochrome P450 3A4 (AID 884); further: nearly all actives have a fitted effect of over 50% in size; further: potency means the concentration at half of the fitted maximal effect; on activity change, negative = inhibition: on the % scale 0 is the no-effect control and ±100 the full control effect
# Conditions: recombinant CYP3A4, Luciferin-PPXE luminescence; series mostly up to 57.1 µM; activity change, negative = inhibition: at the top concentration
# Method in brief: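 20 nM human CYP3A4 with 25 uM Luciferin-PPXE (at KM) in 200 mM KPO4, preincubated 10 min with compound; NADPH regeneration started a 60 min RT reaction. Luciferin detected by luminescence, normalized to 57 uM ketoconazole as full inhibition.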
Compound,"activity change, negative = inhibition",Potency
c1ccc(C(NCCNC(c2ccccc2)c2ccccc2)c2ccccc2)cc1,65.9% (inactive),
C=C(C)C1CC=C(C(=O)O)CC1 (centres undefined),0.364% (inactive),
CN(C)CCC(c1ccc(Br)cc1)c1ccccn1 (centres undefined),-8.26% (inactive),
CC1=C(/C=C/C(C)=C/C=C/C(C)=C\C(=O)O)C(C)(C)CCC1,-2.76% (inactive),
c1ccc(C2CN3CCSC3=N2)cc1 (centres undefined),-16% (inactive),
CC(C)(C)c1ccc(/C=C/C(=O)Nc2ccc3c(c2)OCCO3)cc1,-16.2% (inactive),
CCCCCCCCCCC(C)(C)C(=O)Nc1c(OC)cc(OC)cc1OC,,7.94 µM (active)
Oc1cc(O)c2c(c1)O[C@H](c1ccc(O)c(O)c1)[C@@H](O)C2,-16.3% (inactive),
CN1C2CCC1CC(OC(c1ccccc1)c1ccccc1)C2 (centres undefined),-19.4% (inactive),
O=C1OC(=O)C2C3CCC(O3)C12 (centres undefined),,inactive
Nc1nc2c(cnn2CCc2ccccc2)c2nc(-c3ccco3)nn12,,31.6 µM (active)

# Target: Cytochrome P450 3A4 (Homo sapiens) (UniProt P08684)
# Test: qHTS Assay for Activators of Cytochrome P450 3A4 (AID 885); further: nearly all actives have a fitted effect of over 65% in size
# Conditions: recombinant CYP3A4, Luciferin-PPXE luminescence, 60 min; series mostly up to 57.1 µM; activity change, positive = activation: at the top concentration
# Method in brief: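 Signal was normalized against complete inhibition by 57 uM ketoconazole. The reaction used 20nM CYP3A4 with 25uM Luciferin-PPXE, 10-min compound preincubation and a 60-min NADPH-supported step at RT.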
Compound,"activity change, positive = activation",Potency
NC1CONC1=O (centres undefined),-49.4% (inactive),
CN(C)CCCc1cc(C(=O)Nc2ccc(-c3ccncc3)cc2)ccc1O,-51.5% (inactive),
Cc1nc2c(OCc3ccccc3)cccn2c1CC#N,-66.5% (inactive),
NC(=O)CNCCC(c1ccccc1)c1ccccc1,,inactive
O=C1Cc2c([nH]c3ccc(Br)cc23)-c2ccccc2N1,-82.1% (inactive),
COc1ccc(CCN(C)CCc2ccc(OC)c(OC)c2)cc1OC,,inactive
CCCn1c(=O)c2c(ncn2C)n(CCC)c1=O,-30.1% (inactive),
CCc1ccc2c(-c3cccc(Cl)c3)nc(=O)n(CC)c2n1,-57.4% (inactive),
NC(=Nc1ccccc1)NC(=O)c1nc(Cl)c(N)nc1N,-30.5% (inactive),
COc1ccccc1N1CCN(CCCCNC(=O)c2ccc3ccccc3c2)CC1,-46.3% (inactive),
C=C1C(=O)O[C@@H]2[C@H]3O[C@]3(C)CCC=C(C)CC[C@@H]12,-48% (inactive),
N[C@H](C(=O)O)[C@H](O)C(=O)O,-40.8% (inactive),
C[C@H](O)C(=O)C1=Nc2c(nc(N)[nH]c2=O)NC1,-33.6% (inactive),
Nc1nc2c(cnn2CCc2ccccc2)c2nc(-c3ccco3)nn12,-81.6% (inactive),
COc1ccccc1N1CCN(CCCCN2C(=O)c3ccccc3C2=O)CC1,,inactive

# Target: Cytochrome P450 2D6 (Homo sapiens) (UniProt P10635)
# Sequence (P10635 whole entry, looked up): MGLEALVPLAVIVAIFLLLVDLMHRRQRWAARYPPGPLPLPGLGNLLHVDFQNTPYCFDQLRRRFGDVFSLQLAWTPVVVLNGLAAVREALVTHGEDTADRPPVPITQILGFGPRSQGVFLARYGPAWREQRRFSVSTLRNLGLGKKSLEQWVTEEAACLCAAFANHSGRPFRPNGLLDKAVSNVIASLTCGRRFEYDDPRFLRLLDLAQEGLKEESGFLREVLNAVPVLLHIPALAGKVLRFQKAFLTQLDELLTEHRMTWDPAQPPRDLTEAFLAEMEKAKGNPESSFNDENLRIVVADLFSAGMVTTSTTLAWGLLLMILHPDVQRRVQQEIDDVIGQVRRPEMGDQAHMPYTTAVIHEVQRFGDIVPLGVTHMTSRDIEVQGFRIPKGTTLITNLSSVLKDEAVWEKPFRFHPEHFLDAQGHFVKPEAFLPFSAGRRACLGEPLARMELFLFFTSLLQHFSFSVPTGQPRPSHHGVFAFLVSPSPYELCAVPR
# Test: qHTS Assay for Inhibitors and Substrates of Cytochrome P450 2D6 (AID 891); further: nearly all actives have a fitted effect of over 60% in size; further: potency means the concentration at half of the fitted maximal effect;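 on activity change, negative = inhibition: luciferin methyl ether substrate demethylated by CYP2D6 with NADPH regeneration; on the % scale 0 is the no-effect control and ±100 the full control effect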
# Conditions: recombinant CYP2D6, luciferin-ME EGE luminescence; series mostly up to 57.1 µM; activity change, negative = inhibition: at the top concentration
# Method in brief: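 Human CYP2D6 (5 nM) with 30 uM Luciferin-ME EGE (at Km) in 100 mM KPO4, compound preincubated 10 min, then NADPH regeneration system for 60 min at room temperature. Luciferin read by luminescence; normalized to 1.43 uM quinidine.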
Compound,"activity change, negative = inhibition",Potency
COc1ccc2c(c1)c(CC(=O)O)c(C)n2C(=O)c1ccccc1,18.4% (inactive),
CN(C)CCCc1cc(C(=O)Nc2ccc(-c3ccncc3)cc2)ccc1O,,5.01 µM (active)
CSC(=N)N,,0.0501 µM (active)
N=C(N)SCCc1cnc[nH]1,,6.31 µM (active)
O=C1Cc2c([nH]c3ccc(Br)cc23)-c2ccccc2N1,,inactive and 398 nM (active)
CCSC(=N)N,,3.98 µM (active)
O=C(c1ccc2c(c1)OCCO2)N1CCCCC1,-2.92% (inactive),
Fc1ccc(CN(C2=NCCN2)c2c(Cl)cccc2Cl)cc1,,1.26 µM (active)
COc1ccccc1N1CCN(CCCCNC(=O)c2ccc3ccccc3c2)CC1,,3.16 µM (active) and 3.98 µM (active)
C=C1C(=O)O[C@@H]2[C@H]3O[C@]3(C)CCC=C(C)CC[C@@H]12,-4.64% (inactive),
C[C@](Cc1ccc(O)c(O)c1)(NN)C(=O)O,-1.34% (inactive),
Oc1cc(O)c2c(c1)O[C@H](c1ccc(O)c(O)c1)[C@@H](O)C2,7.78% (inactive),
NC1(C(=O)O)CCCCC1,23.9% (inactive),
